Screens (PubChem BioAssay)
Only a selection was taken, and hits are over-represented in it overall.
Pf apPOL inh – Pf-apPOL DNA polymerase inhibition; inhibition, % at 10 µM; AID 1794808; 0.25% of 210,000 active; Recombinant Pf-apPOL, molecular beacon fluorescence, 1.5 h
mHTT-CaM PPI inh – mHTT-calmodulin interaction abrogation; P42858; AlphaScreen His-mHTT/GST-CaM binding, luminescence; inhibition, % at 15 µM; 3.6% of 190,000 active;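 note: 0% = both proteins with DMSO and 100% = one protein alone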
* hit, by the source's call; nt = not tested or not shown. Cut-off read from the data, not from the text of the source: active = inhibition above about 50%; inactive = the rest.

SMILES | Pf apPOL inh | mHTT-CaM PPI inh
COc1cc(O)c(CN(C)C)c2oc(-c3ccccc3)cc(=O)c12 | -3 | 1
CN1Cc2nnn(Cc3ccccc3)c2-c2ccccc2S1(=O)=O | -3 | -5
COc1cccc(/C=C2/SC(=Nc3ccccc3Cl)NC2=O)c1OC | -3 | 8
COc1cc(OC)cc(C2=NC3(CCCCC3)N(C(=O)c3ccc(OC)c(OC)c3)C2=S)c1 | 0 | 76*
COc1cccc(C2Oc3ccccc3C3CC(c4cccs4)=NN32)c1O (stereo unspecified) | 8 | 51*
CCCN1CCC(=O)N([C@H](COc2ccccc2)CC(C)C)CC1 | -3 | 7
COc1ccc(Cl)cc1CN1CCN(c2ccc(N3C(=O)COCC3=O)cc2[N+](=O)[O-])CC1 | -8 | 79*
O=Cc1cc(Cc2ccccc2)cc(Br)c1O | -3 | 100*
COc1ccccc1CN1Cc2cccc3c2[C@@H](CC1=O)[C@H](O)[C@H](O)C3 | -3 | -2
O=C(Cc1ccc(NC(=O)COc2ccccc2F)cc1)NCc1cccs1 | -10 | -12
CC(=O)N1c2c(cc(Br)cc2S(=O)(=O)N2CCc3ccccc3C2)CC1C (stereo unspecified) | -3 | 58*
O=[N+]([O-])c1cc(C(F)(F)F)ccc1N1CCCCC1 | 1 | nt
CC1CCN(S(=O)(=O)c2ccc(C(=O)Nc3nc4c(s3)Cc3ccccc3-4)cc2)CC1 | -10 | 10
O=C(NC1CC1)c1ccccc1OCC1CCN(C(=O)c2ccc(F)c(F)c2)CC1 | 9 | 2
COC(=O)C1CN(CCc2ccccc2)CCS(=O)(=O)N1Cc1ccc(Cl)cc1 (stereo unspecified) | -4 | 71*
COc1ccc(CNc2ccc(F)c(Cl)c2)c(OC)c1OC | -5 | 54*
CC(=O)N1CCc2[nH]c3ccc(C(=O)N4CCN(Cc5ccccc5)CC4)cc3c2C1 | 0 | 38
O=c1c(C=NCCN2CCOCC2)c(C(F)(F)F)[nH]n1-c1nc2ccccc2s1 | 3 | 4
CNC(=O)Nc1ccccc1C(=O)Nc1ccc(OC)cc1 | -9 | 4
CC(=O)N1CC(C(=O)NCc2ccccn2)CCC1c1ccc(F)c(C)c1 (stereo unspecified) | -15 | 80*
O=c1c(-c2ccccc2)coc2c3c(ccc12)OCN(c1ccc(CCO)cc1)C3 | -2 | 32
CCOc1ccc(NC(=O)N2CCc3[nH]cnc3C2c2ccncc2)cc1 (stereo unspecified) | -6 | 1
S=C1NC2(CCCC2)NN1c1ccccc1 | 9 | nt
Nc1ccc(C2Nc3ccccc3C3C=CCC32)cc1 (stereo unspecified) | -11 | 85*
Clc1ccc(OCc2nc(-c3cccc(-c4ccn[nH]4)c3)no2)cc1 | 4 | 3
SMILES | Pf apPOL inh | mHTT-CaM PPI inh
Clc1cc2cccnc2c2ncccc12 | nt | 100*
CCCc1ncn2ccn(Cc3ccc(C#N)cc3)c(=O)c12 | -1 | 0
CN(CC(=O)N1CCOCC1)S(=O)(=O)c1ccc2[nH]c3c(c2c1)CCCC3 | -6 | 12
Cc1nc(C2CCN(Cc3ccccn3)CC2)n[nH]1 | -9 | 99*
Cc1cc(C)nc(Nc2nc(C(=O)NCCOc3ccc(F)cc3)cs2)n1 | -38 | 91*
N=C1S/C(=C\c2ccc(-c3ccc(F)c(Cl)c3)o2)C(=O)N1c1nonc1N | 0 | 51*
Nc1ccc(-c2nc3c(Cl)cc(N)cc3[nH]2)cc1 | 0 | 40
Cc1cc(C)nc(Nc2nc(C(=O)NCCc3c[nH]c4ccccc34)cs2)n1 | -6 | 86*
CCCN1CCN(CCCN2C(=O)c3ccccc3C2C(=O)NC2CCCCCC2)CC1 (stereo unspecified) | -9 | 0
O=C1NC(=Nc2cccc(Cl)c2Cl)S/C1=C\c1ccco1 | -15 | 100*
O=C(CSc1cn(Cc2cccc(F)c2)c2ccccc12)N1CCCCC1 | 3 | 27
O=C(Nc1ccc(O)c2c(=O)cc(-c3ccccc3Cl)oc12)c1ccc(Br)cc1 | -4 | 21
CC1C/C(=C\c2cccn2C)C(=O)/C(=C/c2cccn2C)C1 (stereo unspecified) | -1 | 99*
O=C(OCc1cn([C@H]2C[C@H](c3ccc(Cl)cc3)N(Cc3cccs3)C[C@@H]2O)nn1)c1ccccc1 | -2 | 34
COc1ccc(-n2nc(C(=O)Nc3ccc(F)c(Cl)c3)c3ccccc3c2=O)c(OC)c1 | 6 | -8
Cc1ccc(C(=O)N2CCCC(COc3cccc(C(=O)NC4CC4)c3)C2)s1 (stereo unspecified) | -4 | 6
COc1ccc(C2=CC(c3cccc(OC)c3OC)n3ncnc3N2)cc1 (stereo unspecified) | -6 | -2
COc1cc(Cl)c(S(=O)(=O)n2nnc3ccccc32)cc1Cl | -12 | -4
O=C1C[C@H]2C=CCc3cccc(c32)CN1Cc1ccc(Br)cc1 | -8 | 12
CC(NC(=O)c1cn2c(n1)CSCC2)c1ccc(F)cc1 (stereo unspecified) | -6 | 93*
Cn1c(=O)c2c(nc(N=Nc3c(O)[nH]c4ccccc34)n2Cc2ccc(Cl)c(Cl)c2)n(C)c1=O | 2 | nt
O=C(Nc1c(C(=O)Nc2ccc(F)cc2)cnn1-c1ccccc1)c1ccco1 | -7 | 6
COC(CNC(=O)c1cccc(NS(=O)(=O)c2ccc(Cl)cc2)c1)OC | -6 | -1
CCOc1ccc(CNc2ccc3c(c2)ncn3C(C)(C)C)cc1 | 5 | 30
O=C1c2ccccc2C(=O)C1(CI)c1ccccc1 | 4 | -1
SMILES | Pf apPOL inh | mHTT-CaM PPI inh
CCCc1sc(NC(=O)c2cc(OC)c(OC)c(OC)c2)nc1-c1ccc(OC)c(OC)c1 | -1 | 55*
O=C(Cc1cccc(F)c1)N1CCc2[nH]cnc2C1c1ccncc1 (stereo unspecified) | 1 | 1
O=C1CC(c2ccccc2)Sc2ccccc2N1Cc1ccccc1 (stereo unspecified) | -5 | 80*
COc1ccccc1CC(=O)N1CCCn2nc(-c3ccc(Cl)cc3)cc2C1 | -2 | 71*
Clc1ccc(-c2csc(Nc3ccccc3)n2)s1 | -2 | nt
CC(C)c1csc(-c2ccc(CNC(=O)c3ccncc3)cc2)n1 | 2 | 30
CCOc1ccccc1C(=O)N1CCc2cc(OC)c(OC)cc2C1COc1ccccc1OC (stereo unspecified) | -4 | 55*
O=C(c1ccc(F)cc1)n1cc(Cl)cn1 | -3 | 3
Cc1ccc(NC(=O)c2cccc(S(=O)(=O)Nc3cccc(C(=O)O)c3)c2)cc1 | -7 | -3
O=S(=O)(NCCSCc1ccc(Cl)cc1)c1ccc2c(c1)OCCO2 | -1 | -5
O=C(Cc1nnc(-c2cccc(F)c2)o1)NC1CCCC1 | 3 | -9
NNC(=O)Cc1nc(-c2cnccn2)no1 | 0 | nt
CC1(C)CC(=O)C2=C(C1)Nc1ccccc1N(C(=O)C(F)(F)F)C2c1cccnc1 (stereo unspecified) | 63* | 4
O=C1C(Nc2ccccc2)=CC(c2ccccc2[N+](=O)[O-])N1c1ccccc1 (stereo unspecified) | 1 | 66*
NNC(=O)c1cc(-c2ccc(Cl)cc2)nc2ccccc12 | 0 | 10
Nc1cc(Br)cc2cccnc12 | 6 | -5
